Assay [1] in a line: qHTS assay to identify small molecule antagonists of the retinoid acid receptor (RAR) signaling pathway - cell viability counter screen (AID 1159551). Further: nearly all actives have a fitted effect of over 35% in size. Further: potency means the concentration at half of the fitted maximal effect. In outline:
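C3RL4 RARE-luciferase line; cpds + retinol 1 uM final, 6 h, 37 C/5% CO2; CellTiter-Glo ATP luminescence, 30 min RT.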
(In qHTS, concentration-response curves come from the screen itself.)

The nature of assay [2]: qHTS assay to identify small molecule antagonists of the retinoic acid receptor (RAR) signaling pathway (AID 1159552; further: nearly all actives have a fitted effect of over 50% in size; further: potency means the concentration at half of the fitted maximal effect). In outline: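 C3RL4 RARE-luc cells, overnight plating; retinol 1 uM final added right after compound; 6 hr 37 C; luciferase read at 30 min RT.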
A short description of assay [3]: qHTS assay to identify small molecule antagonists of the estrogen related receptor (ERR) signaling pathway (AID 1224819; further: nearly all actives have a fitted effect of over 50% in size; further: potency means the concentration at half of the fitted maximal effect). In outline:
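Luminescence readout (One-Glo, 30 min, RT) of ERR cell line after 18 h compound exposure at 37 C; cells seeded 2,000/well, pre-incubated 6 h, compounds pinned from DMSO stocks.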

A short description of assay [4]: qHTS assay to identify small molecule agonists of the estrogen related receptor signaling pathway with the pleiotropic PPARgamma coactivator (PGC) (AID 1224823). The method in brief: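 Luminescence from One-Glo reagent (30 min, room temperature) was read after 18 h compound treatment at 37 C of PGC/ERR cells plated 6 h beforehand; compounds delivered in DMSO by pin tool.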

Assay [5] concerns estrogen-related receptor alpha (ERRalpha) with PGC-1alpha coactivator, human. The assay is described as follows: qHTS assay to identify small molecule antagonists of the estrogen related receptor signaling pathway with the pleiotropic PPARgamma coactivator (PGC) (AID 1224821; calls by dose curve;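 further: series mostly up to about 46 µM; lower luminescence signal means antagonism of PGC/ERR signalling; nearly all actives have a fitted effect of over 50% in size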). The method in brief:
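Luminescence from One-Glo luciferase reagent (30 min, room temperature) measured after 18 h compound treatment at 37 °C. Cells carry the PGC/ERR reporter and were seeded 6 h prior to dosing.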

Assay [6] can be described thus: qHTS assay to identify small molecule antagonists of the estrogen related receptor (ERR) signaling pathway - cell viability counter screen (AID 1224818). Further: series mostly up to about 46 µM. The method in brief: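 Fluorescence from CellTiter-Fluor, read 30 min after reagent addition at 37 C, measured viability of ERR cells exposed to compounds for 17.5 h. Cells had settled 6 h before dosing.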
A short description of assay [7]: qHTS assay to identify small molecule antagonists of the estrogen related receptor (ERR) signaling pathway from Tox21 library - cell viability counter screen (AID 1224834). Further: nearly all actives have a fitted effect of over 30% in size. Further: potency means the concentration at half of the fitted maximal effect. The method in brief:
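Multiplexed viability counter screen in ERR cells: 17.5 h compound exposure at 37 C, CellTiter-Fluor added, 30 min at 37 C/5% CO2, fluorescence read.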

The nature of assay [8]: qHTS assay to identify small molecule agonists of the retinoic acid receptor (RAR) signaling pathway (AID 1159553). The method in brief:
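RARE-luc C3RL4 cells; overnight attachment 37 C/5% CO2; compound (DMSO) 6 hr; luciferase reagent, 30 min RT; luminescence read-out.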

Assay [9] is described as follows: qHTS assay to identify small molecule antagonists of the estrogen related receptor signaling pathway with the pleiotropic PPARgamma coactivator (PGC) cell viability counter screen (AID 1224822; further: series mostly up to about 46 µM). The method in brief:
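Fluorescence read-out of CellTiter-Fluor after 30 min at 37 C; PGC/ERR cells, 2,000 per well, had been exposed to DMSO-dissolved compounds for 17.5 h following a 6 h pre-incubation.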

Assay [10] in a line: qHTS assay to identify small molecule agonists of the estrogen related receptor (ERR) signaling pathway (AID 1224820). The method in brief:
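After 6 h plating (2,000 cells/well) and 18 h compound treatment at 37 C, ERR cells were lysed with One-Glo and luminescence read after 30 min at room temperature.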

Molecules are shown by their SMILES. Several values for one entry are separate records, joined by “and”; a condition that tells them apart may be missing. Equal values may be shown once. Inconclusive results are not listed. Values without a mark were called inactive. Activity calls are given as the source filed them. Unless noted, the call rests on the fitted dose curve; in most records, active means well fitted curve in the direction sought with a large enough effect in the repeat runs; inconclusive means weak or mixed curves; inactive means no such curve, though single readings can be large; an effect the other way counts as inactive or inconclusive.
On the % scale 0 is the no-effect control and ±100 the full control effect.

As to `CCc1c(C(=O)O)c(=O)cnn1-c1ccc(Cl)cc1`, the Potency entry in [1] and in [2] was “inactive” in each case.

For the compound `N#CSCSc1nc2ccccc2s1`, the Potency in assay [1] is 61.1 µM (active); in assay [2] it was 17.2 µM (active).

Consider `O=C=NCc1cccc(CN=C=O)c1`, for which the activity change, negative = cytotoxicity in [1] was 2.07% [at 19 µM]. For the same compound, in [2], the activity, negative = inhibition was 6.56% [at 19 µM].

For the compound `CCO[Si](CCCSSSSCCC[Si](OCC)(OCC)OCC)(OCC)OCC`, the Potency entry in [1] is “inactive”.

With `Cc1occc1SSc1ccoc1C`, the Potency entry in assay [1] is “inactive”.

Take `COc1nccnc1CC(C)C`: the Potency entry in assay [1] and in [2] was “inactive” throughout.

Regarding `CCOC(=O)COc1ccc(C)cc1`, the Potency result in assay [1] and in [2] was “inactive” throughout.

Consider `CCOCN(C(=O)CS(=O)(=O)O)c1c(C)cccc1CC`, for which the Potency result in [1] and in assay [2] was “inactive” in each case.

For the compound `C=C(C)CCCC`, the Potency entry in [1] and in assay [2] was “inactive” in each case.

For `CCCN(CCc1cccs1)[C@H]1CCc2c(O)cccc2C1`, in assay [1], the Potency result was “inactive”.

On to `CC1(C)COCN1`, for which the Potency result in assay [1] and in assay [2] was “inactive” in each case.

Take `COc1cccc(O)c1`: the Potency result in [1] and in [2] was “inactive” each time.

With `C#CC(O)CCC` (centres undefined), the Potency entry in assay [1] and in [2] was “inactive” throughout.

Turning to `COc1cccc(OC)c1O`, the Potency entry in [1] and in assay [2] was “inactive” each time.

Consider `CCCCCCCCCCCCCCCCCO`, for which, in assay [1], the activity change, negative = cytotoxicity was 0.141% [at 19 µM]. Further, the activity, negative = inhibition in [2] was -5.96% [at 19 µM].

As for `CNCC[C@H](Oc1cccc2ccccc12)c1cccs1`, the Potency entry in assay [1] was “inactive”. In addition, in assay [2], the Potency was 23.7 µM (active).

For `Cc1ccc(O)cn1`, the Potency result in assay [1] and in assay [2] was “inactive” each time.

For `CCCCOC(=O)C(C)CC` (centres undefined), the Potency result in assay [1] and in assay [2] was “inactive” each time.

In the case of `CCOC(=O)CC(C)O` (centres undefined), the Potency entry in assay [1] and in [2] was “inactive” each time.

Regarding `c1cc[nH]c1`, the Potency entry in assay [1] and in [2] was “inactive” throughout.

On to `CO[Si](CCC1CCC2OC2C1)(OC)OC` (centres undefined), for which the Potency result in assay [1] and in assay [2] was “inactive” each time.

As for `CC(=O)OC1CCCCC1`, the Potency entry in assay [1] and in [2] was “inactive” throughout.

For the compound `CCCSS/C(CCO)=C(\C)N(C=O)Cc1cnc(C)nc1N`, the Potency result in assay [1] is “inactive”. In addition, the Potency in [2] is 29.8 µM (active).

For the compound `COc1cccc(CCc2ccccc2OCC(CN(C)C)OC(=O)CCC(=O)O)c1` (centres undefined), the Potency result in assay [1] was “inactive”.

For `CCCCN(C)C`, the Potency result in assay [1] and in [2] was “inactive” throughout.

For the compound `C=CC(=C)CCC=C(C)C`, in [1], the Potency result was “inactive”.

As for `Cc1oc(-c2ccccc2)nc1CCOc1ccc(C[C@H](Nc2ccccc2C(=O)c2ccccc2)C(=O)O)cc1`, the Potency entry in [1] and in assay [2] was “inactive” in each case.

Regarding `CCCCOCC`, the Potency result in [1] and in [2] was “inactive” each time.

Consider `O=C1C=CC(=O)N1c1ccccc1`, for which the values for the Potency in assay [1] and in [2] were 30.6 µM (active) and 6.11 µM (active), respectively.

As to `Clc1cccnc1`, the Potency entry in [1] and in assay [2] was “inactive” each time.

Take `CCCCN(CCCC)CCC(O)c1cc2c(Cl)cc(Cl)cc2c2cc(C(F)(F)F)ccc12` (centres undefined): in assay [1], the Potency result is “inactive”.

With `CCOC(=O)[C@@](C)(N)Cc1ccc(O)c(O)c1`, in assay [1], the Potency result was “inactive”.

As to `COc1ccc2sc(C(=O)Nc3nnn[nH]3)c(OC(C)C)c2c1`, the Potency entry in [1] is “inactive”.

On to `Clc1nc2ccccc2s1`, for which the Potency result in assay [1] and in [2] was “inactive” each time.

In the case of `CCC(=O)OCCc1ccccc1`, the Potency entry in [1] is “inactive”.

Regarding `CCC(C)(C)c1cc(O)c(C(C)(C)CC)cc1O`, the Potency result in [1] was “inactive”.

Regarding `CC1CCCNC1` (centres undefined), the Potency entry in assay [1] was “inactive”.

Consider `CN(C)CCCN1c2ccccc2Sc2ccc(C(F)(F)F)cc21`, for which the Potency result in [1] was “inactive”. Further, the Potency in assay [2] was 29.8 µM (active).

Take `CC(C)(C)CC(C)(C)c1ccccc1O`: the Potency in assay [1] was 54.8 µM (active); in [2] it was 27.4 µM (active).

`CC(=O)Oc1ccc(C2(c3ccc(OC(C)=O)cc3)Oc3ccccc3NC2=O)cc1`: the Potency result in assay [1] is “inactive”.

On to `Cc1cc2c(C(C)C)c(O)c(O)c(C=O)c2c(O)c1-c1c(C)cc2c(C(C)C)c(O)c(O)c(C=O)c2c1O`, for which the Potency in assay [3] is 2.76 µM (active). The result in assay [4] was inactive.

`O=C(NO)c1ccccc1`: the compound was called inactive in assay [5] and in assay [4].

As to `Clc1ccc(C(c2ccccc2Cl)C(Cl)Cl)cc1` (centres undefined), the Potency entry in [1], in [6] and in [7] was “inactive” each time. The Potency in assay [2] is 54.5 µM (active).

For the compound `CNC(=S)NN`, the Potency entry in [1] is “inactive”. Besides, the Potency is 43.3 µM (active) in assay [2] and 15.4 µM (active) in [7].

As to `O=C(O)c1cccc(Cl)n1`, the Potency entry in [1], in assay [2] and in [7] was “inactive” throughout.

In the case of `CC(C)=CCCC(C)CCOC(=O)C(C)C` (centres undefined), the Potency result in assay [1], in [2] and in [7] was “inactive” in each case.

In the case of `COc1ccc(-n2nc(CCC(=O)N(C)O)cc2-c2ccc(Cl)cc2)cc1`, the Potency entry in [1], in assay [2] and in assay [8] was “inactive” throughout. The Potency in [7] was 26.6 µM (active).

As to `COc1ccc(C#N)cc1`, the Potency result in [1], in assay [2] and in [7] was “inactive” in each case.

Take `C/C=C/C(=O)C1=C(C)CCCC1(C)C`: the Potency entry in assay [1], in [2] and in assay [7] was “inactive” in each case.

Turning to `C[Si](C)(C)Cl`, the Potency entry in assay [1], in [2], in assay [8] and in [7] was “inactive” in each case.

On to `CCc1c(Br)c(Br)c(Br)c(Br)c1Br`, for which the Potency result in [1], in [2] and in [7] was “inactive” in each case.

Consider `CNC(=O)c1cc(Oc2ccc(NC(=O)Nc3ccc(Cl)c(C(F)(F)F)c3)cc2)ccn1`, for which the Potency entry in assay [1] and in assay [8] was “inactive” throughout. In addition, the Potency in assay [2] is 29.8 µM (active); in [7], 26.6 µM (active).

With `Cn1cnc2ncnc(N)c21`, the Potency result in [1], in [2], in [8] and in [7] was “inactive” each time.

Turning to `CC(C)(C)c1cc(CCC(=O)NCCCCCCNC(=O)CCc2cc(C(C)(C)C)c(O)c(C(C)(C)C)c2)cc(C(C)(C)C)c1O`, the Potency entry in [1], in assay [2] and in [7] was “inactive” throughout.

With `Oc1ccc(-c2ccccc2)c(Cl)c1`, the Potency result in assay [1], in [2] and in [7] was “inactive” throughout.

For `CC(C)c1cccc(C(C)C)c1N1C(=O)c2ccc(O)cc2C1=O`, the Potency is 61.1 µM (active) in assay [1] and 24.3 µM (active) in assay [2]. Moreover, the Potency entry in [9] is “inactive”.

On to `C[C@H]1O[C@@H](O[C@H]2[C@@H](O)C[C@H](O[C@H]3[C@@H](O)C[C@H](O[C@H]4CC[C@@]5(C)[C@H](CC[C@@H]6[C@@H]5C[C@@H](O)[C@]5(C)[C@@H](C7=CC(=O)OC7)CC[C@]65O)C4)O[C@@H]3C)O[C@@H]2C)C[C@H](O)[C@@H]1O`, for which the Potency result in assay [1], in [2] and in [8] was “inactive” throughout. Also, the Potency in [7] was 86.4 nM (active) and 95.8 nM (active).

Turning to `CCCCCCS`, the Potency entry in [1], in assay [2] and in [7] was “inactive” throughout.

Consider `CCCCCCCC/C=C\CCCCCCCC(=O)NCc1ccc(O)c(OC)c1`, for which the Potency entry in assay [1], in [2], in assay [6], in assay [3], in assay [9] and in assay [7] was “inactive” in each case. Also, the outcome in [10] and in assay [4] was inactive.

The record behind these values is PubChem BioAssay (Tox21).
